The list is not random: actives were taken first. Their share in the collection is about 1.8%.
PAD4 FP inh = inhibitors of human PAD4. actives 0.41% (n = 330,000). recombinant PAD4, RCA probe fluorescence polarization. inhibition, % at 6.36 µM. AID 485272. Q9UM07;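 active means percent inhibition above a cutoff equal to the mean of all tested compounds plus 3 SD, cut at about 15% in these data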;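 further: 0% = PAD4 with RCA probe and DMSO and 100% = probe without PAD4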
Fam108B inh = Fam108B inhibition, counter-screen for RBBP9 inhibitors; inhibition, % at 9.51 µM; actives 0.33% (n = 300,000); AID 1947; recombinant Fam108B, FP-Rh probe fluorescence polarization;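 active means inhibition above the screen mean inhibition plus 3 SD, computed separately per campaign, cut at about 18% in these data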;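 further: inhibitors lower polarization as less probe binds the enzyme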
LYPLA2 counter = blocks human lysophospholipase 2, a PME1 counter-screen; O95372; recombinant LYPLA2, FP-Rh probe fluorescence polarization; inhibition, % at 5.9 µM; actives 0.38% (n = 320,000); AID 2177;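 active means inhibition above the screen-wide mean plus 3 SD, limit set per campaign, cut at about 26% in these data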;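 further: 0% = LYPLA2 with DMSO and 100% = wells lacking LYPLA2 enzyme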
Target sequence (O95372 whole entry, looked up): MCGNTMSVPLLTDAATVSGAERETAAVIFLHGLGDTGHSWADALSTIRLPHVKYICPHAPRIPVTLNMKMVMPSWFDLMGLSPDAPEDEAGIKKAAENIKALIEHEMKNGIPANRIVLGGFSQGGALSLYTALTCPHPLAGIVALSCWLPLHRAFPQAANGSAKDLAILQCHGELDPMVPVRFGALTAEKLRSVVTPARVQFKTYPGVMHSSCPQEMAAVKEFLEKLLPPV
GSTO1 inh = counter-screen for RBBP9 inhibitors: inhibitors of human GSTO1 | recombinant GSTO1, activity-based probe fluorescence polarization | inhibition, % at 5.96 µM | AID 1974 | P78417 | actives 1.1% (n = 300,000);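 active means inhibition above the campaign mean inhibition plus 3 SD, cut at about 35% in these data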;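 further: 0% = GSTO1-1 with DMSO and 100% = wells lacking GSTO1-1 enzyme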
PME-1 inh = PME-1 (human) inhibition | inhibition, % at 5.9 µM | AID 2130 | actives 0.53% (n = 320,000) | recombinant PME-1, FP-Rh probe fluorescence polarization | Q9Y570;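 active means inhibition above the campaign mean of all compounds plus 3 SD, cut at about 26% in these data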;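 further: competitive labeling of PME-1 active site by serine hydrolase directed probe; 0% = PME-1 with DMSO and 100% = wells lacking PME-1 enzyme; inhibitors block probe labeling so polarization falls and inhibition rises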
Target sequence (Q9Y570 whole entry, looked up): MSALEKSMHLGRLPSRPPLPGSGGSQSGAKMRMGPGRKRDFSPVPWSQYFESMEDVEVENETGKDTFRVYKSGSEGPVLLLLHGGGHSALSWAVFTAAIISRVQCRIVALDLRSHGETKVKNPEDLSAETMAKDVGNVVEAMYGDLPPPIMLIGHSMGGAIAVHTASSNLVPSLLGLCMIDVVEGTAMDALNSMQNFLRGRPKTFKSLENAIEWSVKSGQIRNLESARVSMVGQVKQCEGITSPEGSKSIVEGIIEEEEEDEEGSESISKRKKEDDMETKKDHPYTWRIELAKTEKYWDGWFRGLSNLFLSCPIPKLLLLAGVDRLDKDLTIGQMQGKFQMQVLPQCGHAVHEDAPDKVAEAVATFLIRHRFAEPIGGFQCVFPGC
LYPLA1 counter = blocks human lysophospholipase 1, a PME1 counter-screen | O75608 | recombinant LYPLA1, FP-Rh probe fluorescence polarization | AID 2174 | inhibition, % at 5.9 µM | actives 0.16% (n = 320,000);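 active means inhibition above the mean of all tested compounds plus 3 SD, set per campaign, cut at about 14% in these data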;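 further: inhibitors block serine hydrolase probe labeling of LYPLA1 so polarization falls; 0% = enzyme with DMSO and 100% = wells lacking LYPLA1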
GSTO1 confirm = confirmation of human GSTO1 inhibitors | shares compounds with GSTO1 inh | recombinant GSTO1, probe fluorescence polarization | inhibition, % at 5.96 µM | actives 54% (n = 2,400) | AID 2176;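 active means inhibition above the primary screen's cutoff, its mean inhibition plus 3 SD, cut at about 35% in these data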;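 further: loss of polarization as inhibitors block binding of rhodamine sulfonate ester activity probe; 0% = GSTO1 with DMSO and 100% = wells lacking GSTO1 enzyme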
Starred values were filed as active, the others as inactive; nt = no result shown.

SMILES	PAD4 FP inh	Fam108B inh	LYPLA2 counter	GSTO1 inh	PME-1 inh	LYPLA1 counter	GSTO1 confirm
Cc1[nH]n(-c2ccccc2)c(=O)c1C(=O)c1ccc([N+](=O)[O-])cc1	-19	-3	-3	-7	-2	-1	nt
Cc1nc2ccccc2c(=O)n1/N=C/c1ccc(O)c(O)c1O	2	9	-11	71*	-8	-7	14
O=C(/C=C/c1c(F)cccc1Cl)NCCCN1CCOCC1	1	1	0	-5	2	-3	nt
O=[N+]([O-])c1ccc(N2CCCCC2)nc1N1CCCCC1	-2	0	4	7	1	2	nt
CC(=O)Oc1ccc(-c2cc3c(OC(C)=O)cc(OC(C)=O)cc3oc2=O)cc1	2	2	4	44*	3	-1	11
C(=N\N1CCN(Cc2ccccc2)CC1)/c1ccc(-c2ccccc2)cc1	5	-2	3	5	-5	0	nt
CCOC(=O)NC1(Nc2cccc(Cl)c2)Oc2ccccc2O1	0	2	2	56*	-2	-1	4
COc1ccc(OCC(=O)OCC(=O)NCC2CCCCC2)cc1	-3	nt	9	nt	-2	0	nt
O=C1C(O)=C(O)C(=O)c2ccccc21	2	12	7	81*	11	5	68*
COc1ccc(C(=O)N2CCN(c3cccc(Cl)c3)CC2)cc1	-3	1	8	-5	-7	3	nt
Cc1nn(C(C)C(=O)NCCCN2CCCCCC2)c(=O)c2cc3sccc3n12 (centres undefined)	3	-2	0	7	-6	-3	nt
COc1cc(C(=O)NCc2nnc(SCC(=O)N3CCCCCC3)o2)cc(OC)c1OC	-4	2	1	-8	1	5	nt
CCN(CC(=O)Nc1ccccc1OC)C(=O)CSCC(=O)Nc1ccc(OC)cc1	1	-4	-1	-6	-1	-1	nt
O=C(O)CC/C(=N/Nc1ncc(C(F)(F)F)cc1Cl)C(=O)O	-5	-5	0	-4	-4	0	nt
CCN(C(=O)CSc1nnnn1-c1ccc(Cl)cc1)C1CCS(=O)(=O)C1 (centres undefined)	-4	nt	nt	nt	nt	nt	nt
CC(=O)Nc1nc(-c2ccc(Cl)cc2)nc(C)c1C(C)=O	0	1	-8	44*	-3	-2	4
COc1ccc(S(=O)(=O)N2CCc3ccccc32)cc1C(=O)N(CC(C)C)C1CCS(=O)(=O)C1 (centres undefined)	-2	6	6	2	2	4	nt
COc1ccc(C2=CC3=C(Br)C(=O)C(C)(OC(=O)c4ccc(Cl)nc4)C(=O)C3=CO2)cc1 (centres undefined)	-6	6	0	21	0	-1	nt
CC1=NN(c2ccc(C)c(C)c2)C(=O)C1C(c1cccc(O)c1)C1C(=O)N(c2ccc(C)c(C)c2)N=C1C (centres undefined)	77*	10	10	51*	34*	-2	32
O=C1Nc2ccccc2/C1=N\N=C\c1ccc(O)c(O)c1	2	9	-4	69*	2	-4	11
Cc1ccc(S(=O)(=O)Nc2ccc(O)c3ncccc23)cc1	-4	1	-3	10	0	-2	nt
Cc1noc(C)c1NC(=O)Nc1cccc2c1O[C@@H](CN(C)Cc1ccc3c(c1)OCO3)[C@@H](C)CN([C@H](C)CO)C2=O	2	nt	nt	nt	nt	nt	nt
CCn1c(C)nc2cc(C(=O)N/N=C/c3cccc(O)c3O)ccc21	3	2	-7	45*	0	-8	5
Cc1ccc(NC2=C(Cl)C(=O)c3ccccc3C2=O)cc1	2	10	10	85*	21	-1	85*
CCC(C)Nc1nc(N)c([N+](=O)[O-])c(Nc2ccccc2OC)n1 (centres undefined)	-2	-4	-11	-10	11	-6	nt
SMILES	PAD4 FP inh	Fam108B inh	LYPLA2 counter	GSTO1 inh	PME-1 inh	LYPLA1 counter	GSTO1 confirm
O=Nc1ccc(O)c2ncccc12	-10	3	2	69*	21	5	14
O=[N+]([O-])c1cc([N+](=O)[O-])c2cccnc2c1Oc1ccccc1O	4	0	5	50*	0	-3	6
Cc1nnc(NC(=O)CN2CCN(Cc3ccccc3)CC2)s1	1	2	0	46*	0	-2	18
COc1cc(NC(=O)Cn2cnc3c(OCc4ccccc4)ncnc32)cc(OC)c1OC	1	nt	nt	nt	nt	nt	nt
Cc1cc(C(=O)NC(Cc2ccccc2)C(=O)O)c(C)o1 (centres undefined)	-2	-2	4	8	1	5	nt
COc1ccccc1C1c2ccc3ccccc3c2Oc2ncn(CCCO)c(=N)c21 (centres undefined)	-7	-5	-8	-12	-4	-3	nt
O=C(O)c1cc(N/N=C/c2ccc(N3CCOCC3)s2)ccc1Cl	-3	16	5	39*	-3	3	18
CC(=O)Nc1ccc(NC2=CC(=O)c3ccccc3C2=O)cc1	-9	4	9	39*	0	3	8
COC1=C(Nc2ccc(OC)cc2)C(=O)c2ccccc2C1=O	-15	5	13	17	11	5	nt
CC(=O)c1cccc(-c2ccc3c(=O)[nH]c(Nc4ccccc4)cc3c2)c1	-7	16	-7	49*	21	-5	12
Cc1cc([N+](=O)[O-])cc2c1NC(=O)C2(O)N1CCOCC1 (centres undefined)	-5	4	3	38*	7	-1	15
O=C(CSc1nc(-c2ccccc2)ns1)NCC1CCCO1 (centres undefined)	-14	3	-2	0	-4	-3	nt
Cc1[nH]c2ccccc2c1C(=O)C(=O)NC1CC1	0	2	4	-1	3	1	nt
CCOC(=O)c1sc(N2N=C(C)/C(=C\c3ccc(OCC(=O)OC)cc3)C2=O)nc1C	-11	12	9	39*	2	-2	13
O=C(O)CCC(=O)N1CCc2cc(S(=O)(=O)NCc3ccc(Cl)cc3)ccc21	-2	-1	7	7	1	1	nt
O=C1CC(N(O)c2ccccc2)C(=O)N1c1ccc(Cl)c(Cl)c1 (centres undefined)	17*	-2	11	63*	22	2	5
CCOc1ccc(NC(=O)C2C(C(=O)O)C3(Cl)C(Cl)=C(Cl)C2(Cl)C3(Cl)Cl)cc1 (centres undefined)	2	4	2	44*	-1	2	30
CC(=O)Oc1ccc2occ(/C=N/c3cc(=O)[nH]c(=S)[nH]3)c(=O)c2c1	6	0	-1	73*	4	-2	12
Cc1[nH]n(-c2ccccc2)c(=O)c1C(C[N+](=O)[O-])c1ccc(Br)cc1 (centres undefined)	-1	3	4	45*	1	3	13

Source: PubChem
